The source of these data is PubChem BioAssay.

For part of these data: Results with a measured potency or affinity are listed apart. Calls of active or inactive are those of the source.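 The calls were made as follows, unless noted: active = dose curve with midpoint inside tested range, moderate steepness, plateau gap beyond fit error, low compound glow and bead-link interference; inactive = the rest.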

In assay [1] the target is Cell division control protein 42 homolog (Homo sapiens) (UniProt P60953). Kind of assay: activated mutant Cdc42 GTP-binding inhibitors, dose response, biochemical, multiplex bead flow cytometry, Bodipy-FL-GTP (AID 1333;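 active = fitted half-maximal concentration within the tested dose range, moderate curve steepness, a statistically real signal drop, and little compound fluorescence or tag-binding interference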). On the technique in general: A flow cytometer gives signals particle by particle.
The target is the same in assay [2]. The assay is described as follows: wildtype Cdc42 GTP-binding inhibitors, dose response, biochemical, multiplex bead flow cytometry, Bodipy-FL-GTP (AID 1334;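 active = fitted half-maximal concentration within the tested range, moderate curve steepness, significant signal drop, and little compound fluorescence or bead-linkage interference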). To be noted: bead-based flow cytometry, Bodipy-FL-GTP binding to GST-Cdc42; at 100 µM (top of the series) unless noted.
Assay [3] deals with GTPase HRas (Homo sapiens) (UniProt P01112). Kind of assay: inhibitors of GTP binding to wildtype Ras, dose response, biochemical, multiplex bead flow cytometry (AID 1335;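 active = fitted half-maximal concentration within 10 nM to 100 µM, steepness 0.5 to 2, significant signal drop, low assay interference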). To be noted: bead-based flow cytometry, Bodipy-GTP binding to GST-Ras; at 100 µM (top of the series) unless noted.
The subject of assay [4] is Ras-related protein Rab-7a (dog), GTP binding. Kind of assay: Rab7 GTP binding inhibitors, potency, dose response, biochemical, wildtype, multiplex bead flow cytometry (AID 1336; call rule not given here).
Assay [5] deals with Ras-related C3 botulinum toxin substrate 1 (Homo sapiens) (UniProt P63000). Kind of assay: wildtype Rac1 GTP binding inhibitors, dose response, biochemical, multiplex bead flow cytometry (AID 1340). To be noted: GST-Rac1 beads, Bodipy-FL-GTP binding; at 100 µM (top of the series) unless noted.
The target of assay [6] is GTPase HRas (Homo sapiens) (UniProt P01112). Kind of assay: activated Ras mutant GTP binding inhibitors, dose response, biochemical, multiplex bead flow cytometry (AID 1341;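 active = dose-response curve with midpoint inside the tested range, moderate steepness, significant amplitude and little compound fluorescence or bead-attachment interference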;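 also: GST-tagged constitutively activated Ras mutant immobilized on beads and multiplexed with other GTPases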).

Chain of Cell division control protein 42 homolog (Homo sapiens) (P60953 whole entry, looked up): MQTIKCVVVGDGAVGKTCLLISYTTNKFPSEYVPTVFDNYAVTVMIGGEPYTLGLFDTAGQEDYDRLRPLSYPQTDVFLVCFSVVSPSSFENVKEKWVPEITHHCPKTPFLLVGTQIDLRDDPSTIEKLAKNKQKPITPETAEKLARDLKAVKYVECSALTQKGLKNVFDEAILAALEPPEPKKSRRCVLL
Chain of GTPase HRas (Homo sapiens) (P01112 whole entry, looked up): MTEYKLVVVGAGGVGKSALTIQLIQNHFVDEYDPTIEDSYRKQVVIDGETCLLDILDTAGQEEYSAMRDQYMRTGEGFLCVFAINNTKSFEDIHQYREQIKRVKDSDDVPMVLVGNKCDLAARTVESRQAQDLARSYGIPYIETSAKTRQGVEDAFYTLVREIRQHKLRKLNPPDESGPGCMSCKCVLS

As to `Cc1ccc(O)c(C(=O)c2cnn(C(=O)Cc3csc(C)n3)c2)c1`, the call in assay [1], in assay [4] and in assay [6] was inactive. The compound also had a fluorescence, percent of control (lower = inhibition) in assay [2] of 37%. The compound also showed a GTP binding, percent of control in assay [3] of 86.3%. The compound also came in with a GTP binding signal, raw median fluorescence (lower = inhibition) (MCF (arbitrary fluorescence units)) in assay [5] of 242.
For `COc1ccc(CCn2c(C(C)C)nc3c(c(=O)c4ccccc4n3C)c2=O)cc1`, the result in assay [1], in assay [4] and in assay [6] was inactive. In assay [2], this compound had a fluorescence, percent of control (lower = inhibition) of 34.5%. This compound also came in with a GTP binding, percent of control in assay [3] of 82.6%. In assay [5], the GTP binding signal, raw median fluorescence (lower = inhibition) (MCF (arbitrary fluorescence units)) stood at 241.
`COc1ccc(/C=C2\N=C(SC)SC2=O)cc1OC`: the call in assay [1], in assay [4] and in assay [6] was inactive. In assay [2], this compound came in with a fluorescence, percent of control (lower = inhibition) of 86.4%. Moreover, in assay [3], the GTP binding, percent of control was found to be 150%. Also, the GTP binding signal, raw median fluorescence (lower = inhibition) (MCF (arbitrary fluorescence units)) in assay [5] stood at 186.
Turning to `COc1ccc(C(=O)N/C(=C\c2cccc([N+](=O)[O-])c2)C(=O)Nc2cccc(C(=O)O)c2)cc1`, the call in assay [1], in assay [4] and in assay [6] was inactive. The compound also gave a fluorescence, percent of control (lower = inhibition) in assay [2] of 35.1%. This compound came in with a GTP binding, percent of control in assay [3] of 78.2%. The same compound displayed a GTP binding signal, raw median fluorescence (lower = inhibition) (MCF (arbitrary fluorescence units)) in assay [5] of 162.
For the compound `CCn1c2ccccc2c2nnc(SCC(=O)NCCOC)nc21`, the result in assay [1], in assay [4] and in assay [6] was inactive. This compound also returned a fluorescence, percent of control (lower = inhibition) in assay [2] of 50.8%. In assay [3], this compound displayed a GTP binding, percent of control of 59.6%. Moreover, the GTP binding signal, raw median fluorescence (lower = inhibition) (MCF (arbitrary fluorescence units)) in assay [5] was 0.
For `CCCCCCCCSc1nnc2[nH]c(=O)cc(N)n12`, the compound was called inactive in assay [1], in assay [4] and in assay [6]. This compound showed a fluorescence, percent of control (lower = inhibition) in assay [2] of 33.4%. In assay [3], this compound returned a GTP binding, percent of control of 79.8%. Besides, the GTP binding signal, raw median fluorescence (lower = inhibition) (MCF (arbitrary fluorescence units)) in assay [5] was found to be 241.
With `COc1ccc2nc(C)cc(SCC(=O)N/N=C/c3ccc(O)c(O)c3)c2c1`, the compound was classed as inactive in assay [1], in assay [4] and in assay [6]. In assay [2], this compound had a fluorescence, percent of control (lower = inhibition) of 35%. In assay [3], the GTP binding, percent of control was found to be 75.8%. This compound yielded a GTP binding signal, raw median fluorescence (lower = inhibition) (MCF (arbitrary fluorescence units)) in assay [5] of 164.
As to `COc1cccc(Nc2ccccc2C(=O)O)c1`, the compound was classed as inactive in assay [1], in assay [4] and in assay [6]. This compound registered a fluorescence, percent of control (lower = inhibition) in assay [2] of 92.6%. For the same compound, in assay [3], the GTP binding, percent of control turned out to be 107%. In assay [5], this compound yielded a GTP binding signal, raw median fluorescence (lower = inhibition) (MCF (arbitrary fluorescence units)) of 78.2.
On to `CC(C)N(C(=O)Cn1cnc2cc([N+](=O)[O-])ccc2c1=O)C(C)C`, for which the result in assay [1], in assay [4] and in assay [6] was inactive. In assay [2], this compound gave a fluorescence, percent of control (lower = inhibition) of 34.2%. In assay [3], the GTP binding, percent of control was determined as 76.5%. The same compound yielded a GTP binding signal, raw median fluorescence (lower = inhibition) (MCF (arbitrary fluorescence units)) in assay [5] of 156.
On to `C=CCN1C(=O)/C(=C/c2ccc(N(C)C)cc2)S/C1=N\c1nnc(CC)s1`, for which the call in assay [1], in assay [4] and in assay [6] was inactive. The compound also displayed a fluorescence, percent of control (lower = inhibition) in assay [2] of 74.8%. The compound further yielded a GTP binding, percent of control in assay [3] of 90.2%. The compound further registered a GTP binding signal, raw median fluorescence (lower = inhibition) (MCF (arbitrary fluorescence units)) in assay [5] of 231.
Take `O=C(CCc1nnc(-c2ccc3c(c2)OCO3)o1)N1CCC(c2ccc(F)cc2)C1` (stereo not given): the outcome in assay [1], in assay [4] and in assay [6] was inactive. The same compound registered a fluorescence, percent of control (lower = inhibition) in assay [2] of 36.1%. In addition, the GTP binding, percent of control in assay [3] stood at 88.1%. Moreover, in assay [5], the GTP binding signal, raw median fluorescence (lower = inhibition) (MCF (arbitrary fluorescence units)) amounted to 303.
As to `CCc1nnc2c(N(C)C)nc3ccccc3n12`, the outcome in assay [1], in assay [4] and in assay [6] was inactive. This compound also gave a fluorescence, percent of control (lower = inhibition) in assay [2] of 34.8%. The GTP binding, percent of control in assay [3] turned out to be 76.3%. Further, the GTP binding signal, raw median fluorescence (lower = inhibition) (MCF (arbitrary fluorescence units)) in assay [5] stood at 168.
For the compound `COc1cc(C(=O)OCC(=O)Nc2ccc3c(c2)OC(F)(F)O3)ccc1OCc1c(C)noc1C`, the compound was called inactive in assay [1], in assay [4] and in assay [6]. Also, the fluorescence, percent of control (lower = inhibition) in assay [2] stood at 52.4%. This compound also displayed a GTP binding, percent of control in assay [3] of 53.9%. The compound also gave a GTP binding signal, raw median fluorescence (lower = inhibition) (MCF (arbitrary fluorescence units)) in assay [5] of 186.
`O=C(Nc1nccs1)c1ccc(-c2cccc([N+](=O)[O-])c2)o1`: the outcome in assay [1], in assay [4] and in assay [6] was inactive. Also, the fluorescence, percent of control (lower = inhibition) in assay [2] was 31.6%. Also, the GTP binding, percent of control in assay [3] came to 72.4%. This compound had a GTP binding signal, raw median fluorescence (lower = inhibition) (MCF (arbitrary fluorescence units)) in assay [5] of 181.
With `O=C(CSc1ncnc2scc(-c3ccccc3)c12)N1CCN(Cc2ccc3c(c2)OCO3)CC1`, the compound was called inactive in assay [1], in assay [4] and in assay [6]. Besides, in assay [2], the fluorescence, percent of control (lower = inhibition) came out at 45.2%. The GTP binding, percent of control in assay [3] is 63.6%. This compound displayed a GTP binding signal, raw median fluorescence (lower = inhibition) (MCF (arbitrary fluorescence units)) in assay [5] of 196.
